AmpC detergent: inhibitors of E. coli AmpC beta-lactamase with detergent; AmpC hydrolysis of nitrocefin, absorbance 480 nm, 0.01% Triton; Potency, µM (titrated, usually from 114 µM), without a hit: top-dose activity change, negative = inhibition, hits mostly inhibitors; 370,000 tested, 0.041% active; AID 485294;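 further: 0% = no-compound wells and -100% = no-enzyme wells; nearly all actives have a fitted effect of over 25% in size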
Target sequence (P00811 whole entry, looked up): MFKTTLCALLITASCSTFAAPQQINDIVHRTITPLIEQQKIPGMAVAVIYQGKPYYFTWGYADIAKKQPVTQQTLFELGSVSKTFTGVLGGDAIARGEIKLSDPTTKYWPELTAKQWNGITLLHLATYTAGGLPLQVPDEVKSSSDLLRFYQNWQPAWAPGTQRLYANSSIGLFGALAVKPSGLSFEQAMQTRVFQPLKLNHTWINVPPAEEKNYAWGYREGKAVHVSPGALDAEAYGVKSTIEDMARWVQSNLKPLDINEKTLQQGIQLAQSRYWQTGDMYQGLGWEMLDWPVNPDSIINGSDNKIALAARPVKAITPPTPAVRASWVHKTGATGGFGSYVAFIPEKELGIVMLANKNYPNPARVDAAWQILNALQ
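AmpC (5.3 nM in the dispensed reagent) in 20 mM phosphate pH 7.0 with 0.01% (detergent screen) or 0.0001% Triton X-100 was preincubated with compounds for 15 min at room temperature. Nitrocefin was then added from an 800 uM solution, and hydrolysis was followed at 480 nm.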
TbPYK inhibitor: inhibitors of Trypanosoma brucei pyruvate kinase; Q57TT1; 410,000 tested, 0.12% active; TbPYK enzyme, Kinase-Glo Plus ATP luminescence, 45 min; AID 624173; Potency, µM (titrated, usually from 76.8 µM), inactives show top-dose activity, negative = inhibition, hits mostly inhibitors; further: nearly all actives have a fitted effect of over 50% in size
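Luminescent Kinase-Glo Plus end-point after 45 min room-temperature reaction of T. brucei pyruvate kinase started with 130 uM ADP (final). Buffer TEA 50 mM pH 7.2 with KCl, MgCl2, BSA, Tween-20; titration-based qHTS with fitted concentration-effect curves.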
AmpC inh no detg: inhibitors of E. coli AmpC beta-lactamase without detergent. P00811. AmpC nitrocefin hydrolysis, absorbance 480 nm, 0.0001% Triton. Potency, µM (doses to about 57.1 µM), for the others: at the highest dose activity change, negative = inhibition, most hits filed as inhibitors. 330,000 tested, 0.52% active. AID 485341;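 further: plate controls were no compound for no effect and no enzyme for full effect; nearly all actives have a fitted effect of over 20% in size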
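20 mM phosphate pH 7.0 + 0.01% (detergent screen) or 0.0001% Triton X-100; 5.3 nM AmpC reagent; cpd preinc 15 min RT; nitrocefin (800 uM stock) to start; A480 q20 s × 4 min; Activity was normalised to no-enzyme and no-compound control wells.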
LmPK inh: blocks Leishmania mexicana pyruvate kinase activity; Q27686; purified LmPK, Kinase-Glo ATP luminescence, 1 h; Potency, µM (doses to about 57.5 µM), inactives show top-dose activity change, negative = inhibition, most hits filed as inhibitors; 290,000 tested, 0.37% active
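qHTS format; LmPK 0.1 nM; substrates PEP 0.5 mM and ADP 0.1 mM. One-hour room-temperature incubation, then coupled luciferase luminescence; 0.5 nM enzyme wells mark activation.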
RE007 growth inh: less growth of the S. pombe RE007 Vpr strain | 360,000 tested, 0.21% active | S. pombe RE007 Vpr strain, BacTiter-Glo ATP luminescence, 24 h | Potency, µM (titrated, usually from 92.2 µM), without a hit: at the top dose activity change, negative = less growth, usual class: inhibitors; active means well fitted falling curve with a large enough effect; inconclusive means small, poorly fitted or top-dose-only effect; inactive means no such curve, though single readings can be large or run the other way; further: nearly all actives have a fitted effect of over 50% in size
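Fission yeast RE007 carrying one integrated HIV-1 vpr copy, seeded at OD 0.01 in PMG+AL medium with 23 nL pinned compound. Grown 24 h at 30 degrees; viability read by BacTiter-Glo luminescence after 5 min.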
Giardia FBPA inh-1: Giardia lamblia aldolase inhibition. 290,000 tested, 0.71% active. Potency, µM (top dose mostly 59.6 µM), inactives show top-dose activity, negative = inhibition, usual class: inhibitors. A8B2U2. purified Giardia FBPA; further: nearly all actives have a fitted effect of over 55% in size
Target sequence (A8B2U2 whole entry, looked up): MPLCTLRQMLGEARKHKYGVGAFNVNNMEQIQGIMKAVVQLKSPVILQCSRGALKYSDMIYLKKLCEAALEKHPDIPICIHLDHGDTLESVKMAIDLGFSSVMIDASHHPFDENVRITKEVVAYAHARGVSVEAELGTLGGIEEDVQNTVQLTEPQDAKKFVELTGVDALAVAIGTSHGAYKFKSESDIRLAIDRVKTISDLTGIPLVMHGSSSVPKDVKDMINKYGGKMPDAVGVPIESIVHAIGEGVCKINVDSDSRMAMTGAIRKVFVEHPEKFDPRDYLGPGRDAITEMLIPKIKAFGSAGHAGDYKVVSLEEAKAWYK
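40 nM FBPA preincubated 10 min at RT with compound (up to 57.5 uM final), then substrate plus GAPDH/TPI/NAD/arsenate coupling and diaphorase/resazurin added. Fluorescence read after 20 min at RT, 525/598 nm.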
Giardia growth: blocks growth of Giardia lamblia trophozoites; AID 2785; Giardia lamblia trophozoite growth inhibition; shares compounds with Giardia FBPA inh-1; 1,500 tested, 5% active; Potency, µM (highest dose often 57.5 µM), for inactives: at the top dose activity change, negative = inhibition, hits mostly inhibitors;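 further: trophozoites exposed to compound for 48 h at 37 °C; nearly all actives have a fitted effect of over 70% in size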
Mammalian tox: mammalian cytotoxicity of Giardia aldolase inhibitor hits; shares compounds with Giardia FBPA inh-1; mammalian cell viability counter-screen, qHTS; Potency, µM (doses to about 57.5 µM), for the others: top-dose viability change, negative = toxicity, actives largely listed as inhibitors; 1,500 tested, 4% active;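 further: Chinese hamster ovary cells used as mammalian cytotoxicity surrogate; viability measured as cellular ATP by luminescence; compound exposure lasted 48 h before reading; nearly all actives have a fitted effect of over 60% in size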
Giardia FBPA inh-2: confirmation of Giardia fructose-bisphosphate aldolase inhibitors | shares compounds with Giardia FBPA inh-1 | purified Giardia aldolase enzyme activity, qHTS | Potency, µM (series often up to 57.5 µM), without a hit: at the top dose activity change, negative = inhibition, hits mostly inhibitors | 1,500 tested, 5% active | AID 2787; further: nearly all actives have a fitted effect of over 45% in size
Rabbit aldolase: selectivity test for Giardia aldolase inhibitors: rabbit aldolase. shares compounds with Giardia FBPA inh-1. Rabbit muscle FBPA enzyme inhibition, selectivity counter-screen. Potency, µM (doses to about 57.5 µM), inactives show at the highest dose activity, negative = inhibition, most hits filed as inhibitors. 1,500 tested, 4% active. AID 2794; further: nearly all actives have a fitted effect of over 60% in size
GAPDH coupling: counter-screen for Giardia aldolase inhibitors: GAPDH coupling enzyme | GAPDH coupling enzyme counterscreen, biochemical, qHTS | AID 2795 | shares compounds with Giardia FBPA inh-1 | 1,500 tested, 6% active | Potency, µM (top dose mostly 57.5 µM), for inactives: at the highest dose activity change, negative = inhibition, most hits filed as inhibitors; further: nearly all actives have a fitted effect of over 55% in size
An asterisk follows results filed as active; ? = inconclusive; . = no result given; [ ] = remark or other dose. Shown are actives, neighbours in structure and some others; about 1.4% of the full set was active somewhere. Unless noted, the call rests on the fitted dose curve; in most records, active means well fitted curve in the direction sought with a large enough effect; inconclusive means small, poorly fitted or top-dose-only effect, or another doubt; inactive means no such curve, though single readings can be large; an effect the other way counts as inactive or inconclusive. Unless noted, on the % scale 0 is the no-effect control and ±100 the full control effect; potency means the concentration at half of the fitted maximal effect.

SMILES | AmpC detergent | TbPYK inhibitor | AmpC inh no detg | LmPK inh | RE007 growth inh | Giardia FBPA inh-1 | Giardia growth | Mammalian tox | Giardia FBPA inh-2 | Rabbit aldolase | GAPDH coupling
CN(CCc1ccccn1)Cc1ccc(Cl)cc1Cl | -11% | 27% | -13% | -4% | -7% | 18µM* | 23% | 5% | 2% | 0% | 13%
COc1ccc(CCNC(=O)CNCC2CCCO2)cc1OC (stereo not drawn) | -8% | 5% | 0% | 3% | 2% | 16µM* | -25% | 14% | 3% | 5% | 8%
O=C(NC(=S)Nc1cccnc1)c1ccccc1 | -5% | -1% | -9% | -2% | 10% | 13µM* | -19% | 6% | 1% | 11% | 7%
O=C(NC1CCCCCC1)C(=S)NC1CCCCC1 | 4% | -1% | -1% | 4% | -1% | 18µM* | ? | 7% | -8% | 1% | 3%
CC(C)(C)NC(=S)/N=C(\N)N[N+](=O)[O-] | -13% | 4% | -21% | 4% | 2% | 16µM* | 30% | 14% | 14% | 14% | 14%
Cn1c(=O)[nH]c(=O)c2c1nc(SCC(=O)O)n2Cc1ccccc1 | 4% | ? | -14% | 2% | 8% | 14µM* | -26% | 7% | 5% | 8% | 9%
O=C1C2C3C=CC(CO)(O3)C2C(=O)N1c1ccc(-c2ccccc2)cc1 (stereo not drawn) | -17% | . | -4% | ? | . | -11% | . | . | . | . | .
N#Cc1ccc2c(c1)C[C@]1(CCCCN3C(=O)c4ccccc4C3=O)Oc3c(c(=O)oc4ccc(F)cc34)C2O1 | 1%[22.9 µM] | . | -23%[11.4 µM] | -5%[11.5 µM] | . | -5%[12.9 µM] | . | . | . | . | .
NC(=S)N/N=C1\c2ccccc2-c2c(C(=O)O)cccc21 | -2% | 4% | -42% | -20% | -17% | 4µM* | 4%[10.4 µM] | 2% | 6% | 3% | 11%
COc1cccc(CNC(=O)C2CCCN(S(=O)(=O)c3ccc4c(ccn4C)c3)C2)c1OC (stereo not drawn) | 19% | -1% | . | . | . | . | . | . | . | . | .
Cn1c(=O)c2c(nc(NNC(=O)C(F)(F)F)n2C)n(C)c1=O | ? | 0% | -27% | 1% | -3% | 18µM* | -6%[10.4 µM] | 0% | 1% | -2% | 13%
CC1=C(C(=O)NCCc2ccc(Cl)cc2)C2(CCCCC2)OC1=O | 11% | -3%[15.4 µM] | . | . | . | . | . | . | . | . | .
O=[N+]([O-])c1c(Nc2ccccc2O)ccc2nonc12 | ? | 4% | -30% | -10% | 0% | ? | . | . | . | . | .
CCn1c(C(C)NS(=O)(=O)c2ccc(Cl)cc2)n[nH]c1=S (stereo not drawn) | -3% | ? | -22% | 2% | 3% | 11µM* | 14% | -6% | 6% | 4% | 13%
Oc1c(CN2CCc3ccccc3C2)cc(Cl)c2cccnc12 | ? | -11% | -22% | 15% | ? | ? | . | . | . | . | .
NC(=O)c1cccc2c1-c1ccccc1/C2=N/NC(N)=S | -1% | -2% | -15% | -4% | -9% | 11µM* | -23% | -28% | -3% | 0% | 9%
CCOC(=O)C1CCCN(Cc2ccc(OCc3ccccc3)c(OC)c2)C1 (stereo not drawn) | ? | 19% | 64% | 1% | -14% | -29% | . | . | . | . | .
O=C1C(Nc2ccc(O)cc2)=C/C(=N/S(=O)(=O)c2cccs2)c2ccccc21 | ? | -23% | -33%[11.4 µM] | ? | -30% | ? | . | . | . | . | .
COc1ccccc1CNC(=O)CSc1ccc(-c2sc(-c3ccccc3)nc2C)nn1 | -6% | -3% | . | . | . | . | . | . | . | . | .
Fc1ccc(-n2c(=S)[nH]c3cccnc32)cc1 | ? | ? | -6% | -2% | 9% | 18µM* | 28% | -15% | -2% | 2% | 16%
O=C(N/N=C/c1ccc(O)c(O)c1O)/C(=C/c1ccc([N+](=O)[O-])cc1)NC(=O)c1ccccc1 | -4% | -11% | -42% | -3% | -8% | 6.3µM* | ? | -12% | ? | ? | ?
COc1ccc(CNC(=O)CCC2N=C3c4ccccc4N=C(SCc4ccc(F)cc4)N3C2=O)cc1 (stereo not drawn) | 4% | -9% | . | . | . | . | . | . | . | . | .
O=C(CNCc1ccco1)Nc1ccc(N2CCCCCC2)cc1 | -9% | 5% | 4% | 13% | 1% | 18µM* | ? | -8% | -11% | -15% | -12%
CCOc1ccc(OCC)c(NC(=O)c2nnn(CC(=O)Nc3ccc(C)cc3C)c2N)c1 | 4% | 1% | . | . | . | . | . | . | . | . | .
